In the library only some 3.4% were active in any assay of this set; here they are far more common.
GCN5L2 inh – blocks human GCN5L2 histone acetyltransferase; GCN5L2 HAT assay, ThioGlo1 CoA-SH fluorescence; 390,000 compounds, 0.21% hits; Potency, µM (highest dose often 58.9 µM), for inactives: top-dose activity change, negative = inhibition, usual class: inhibitors; AID 504327; note: % is set by controls: 0 for no effect and ±100 for the full control effect
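Titration-based screen in which CoA formation is detected via maleimide probe ThioGlo1 (50uM) turning fluorescent on thiol reaction; substrates H3(1-25) 75uM and acetyl-CoA 70uM, GCN5L2 20nM, 20 min incubation at room temperature.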
PLK1 PBD block – inhibitors of human PLK1 polo-box domain binding; AID 720504; 360,000 compounds, 2.8% hits; Potency, µM, for inactives: max response, negative = inhibition, hits mostly inhibitors; Plk1 PBD binding of FITC phosphopeptide, fluorescence polarization; note: series mostly up to about 57 µM; % is set by controls: 0 for no effect and ±100 for the full control effect; nearly all actives have a fitted effect of over 65% in size
Target sequence (P53350 whole entry, looked up, the tested form may be a part): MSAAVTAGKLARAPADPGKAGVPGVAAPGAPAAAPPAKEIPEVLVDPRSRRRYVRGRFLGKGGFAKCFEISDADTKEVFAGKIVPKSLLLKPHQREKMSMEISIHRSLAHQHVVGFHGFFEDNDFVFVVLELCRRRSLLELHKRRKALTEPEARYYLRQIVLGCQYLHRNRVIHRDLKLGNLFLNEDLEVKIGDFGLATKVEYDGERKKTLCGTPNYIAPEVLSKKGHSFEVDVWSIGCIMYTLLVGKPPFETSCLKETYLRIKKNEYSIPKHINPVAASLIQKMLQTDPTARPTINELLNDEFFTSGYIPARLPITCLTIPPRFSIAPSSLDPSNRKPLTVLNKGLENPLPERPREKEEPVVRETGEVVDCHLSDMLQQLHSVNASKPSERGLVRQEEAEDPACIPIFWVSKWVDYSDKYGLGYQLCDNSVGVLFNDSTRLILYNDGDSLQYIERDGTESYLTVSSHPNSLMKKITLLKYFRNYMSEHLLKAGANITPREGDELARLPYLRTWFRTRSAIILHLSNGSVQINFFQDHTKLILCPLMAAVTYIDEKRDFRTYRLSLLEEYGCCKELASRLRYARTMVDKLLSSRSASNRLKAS
Mito fusion yeast – mitochondrial division inhibition or fusion activation; Potency, µM (highest dose often 46.1 µM), for the others: at the highest dose growth rescue (activation), most hits filed as activators; 320,000 compounds, 0.23% hits; S. cerevisiae fusion-defective mutant growth rescue, CellTiterGlo 48 h; note: % of control where 0% means no effect; nearly all actives have a fitted effect of over 45% in size
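Yeast fusion mutant, YPEG (non-fermentable carbon), compound, 48 h at 37C non-permissive; CellTiterGlo added, 10 min RT, luminescence read. Rescued growth = division inhibition.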
PKM2 act – activators of human pyruvate kinase M2 | P14618 | purified PKM2, Kinase-Glo ATP luminescence, activation; response scale: 0% is enzyme alone, no compound | Potency, µM (doses to about 57.5 µM), for inactives: at the highest dose activation, most hits filed as activators | 260,000 compounds, 0.34% hits | AID 1631; note: % is set by controls: 0 for no effect and ±100 for the full control effect; nearly all actives have a fitted effect of over 55% in size
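Purified hPK-M2 (>95%) run at intermediate activity with 0.1 mM ADP and 0.5 mM PEP in 50 mM imidazole pH 7.2, KCl, MgCl2; 1 h room temperature. ATP formed read by Kinase-Glo luminescence; normalized to uninhibited and no-enzyme controls.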
GLS inhibitor – blocks human kidney-isoform glutaminase activity; GLS enzymatic activity, qHTS titration; Potency, µM (highest dose often 45.5 µM), for inactives: at the top dose activity change, negative = inhibition, usual class: inhibitors; 410,000 compounds, 0.21% hits; note: % is set by controls: 0 for no effect and ±100 for the full control effect
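Two-point fluorescence kinetic (t0, 30 min RT) for hKGA; glutamate detected via glutamate oxidase–HRP–Amplex Red. Substrate: 1 mM L-glutamine solution; buffer 45 mM KH2PO4, pH 8.2.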
VDR inh – vitamin D3 receptor (human) inhibition. AID 504847. Potency, µM, inactives show max response, negative = inhibition, usual class: inhibitors. VDR-SRC2-3 peptide fluorescence polarization, 2 h. 400,000 compounds, 0.93% hits. P11473; note: % is set by controls: 0 for no effect and ±100 for the full control effect
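Measured by FP: displacement of SRC2-3 coactivator peptide from VDR by library compounds, following a two-hour ambient incubation.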
* hit, by the source's call; ? = inconclusive; . = no result shown; ! = not active in a repeat; [ ] = dose if it differs, or a comment. Calls come from the whole dose curve; as a rule, active = well fitted curve in the direction sought with a large enough effect; inconclusive = small, poorly fitted or top-dose-only effect, or another doubt; inactive = no such curve, though single readings can be large; an effect the other way counts as inactive or inconclusive. Potency is the fitted concentration of half-maximal effect.

SMILES	GCN5L2 inh	PLK1 PBD block	Mito fusion yeast	PKM2 act	GLS inhibitor	VDR inh
CN1CC[C@@]2(C)c3cc(O)ccc3N(C)[C@@H]12	.	5.3µM*	.	.	?	?
CC[C@@H]1CN2CCc3cc(OC)c(OC)cc3[C@@H]2C[C@@H]1C[C@H]1NCCc2cc(OC)c(OC)cc21	5%[0.501 µM]	.	.	.	.	3%
CC1CC2OC2/C=C\C=C/C(=O)Cc2c(Cl)c(O)cc(O)c2C(=O)O1 (centres undefined)	-3%	.	.	.	.	45µM*
O=c1oc2ccccc2c(O)c1C(c1ccc([N+](=O)[O-])cc1)c1c(O)c2ccccc2oc1=O	22µM*	?	-7%	29%	?	?
COc1cc(CCN)c(OC)cc1Br	.	.	.	.	-2%[99.4 µM]	.
CCOc1ccc(N2C(=O)/C(=C/c3ccc(C)o3)C(=O)NC2=S)cc1	-13%	4.7µM*	-3%	3%	?	?
COc1cc(/C=C2/C(=O)N(c3ccccc3)N=C2C)ccc1OS(=O)(=O)c1ccccc1	0%	.	0%	?	.	.
Cc1cc(C)c(C(=O)CN2CCOCC2)c(C)c1	-5%	-12%	-4%	9%	-2%	28µM*
Cc1nn(CCC#N)c2c1P(=S)(N1CCCC1)OC(c1ccc(F)cc1)=N2 (centres undefined)	-16%	13µM*	1%	-14%	?	25µM*
CCn1c(C)cc(/C=C2\C(=O)NC(=O)N(c3ccccc3C)C2=O)c1C	-2%	-10%	0%	-14%	0%	6%
N#CC(C#N)=NNc1ccc(S(N)(=O)=O)cc1	-6%	24µM*	-4%	-7%	56%	?
CNC(=O)Oc1cccc2ccccc12	?	-13%	-1%	3%	7%	14µM*!
CC(Nc1cc(C)cc(C)c1)=[N+](C)CCNS(=O)(=O)c1ccc(Cl)cc1	?	-14%	-5%	0%	16%	-4%
CCOP(=S)(OCC)Oc1ncn(-c2ccccc2)n1	-43%	.	.	.	.	14µM*
O=C1C=CC2C3C(=O)N(c4ccccc4)C(=O)C3C1N2Cc1ccccc1 (centres undefined)	.	?	.	.	-4%	?
c1ccc(N2CC[C@@]3(CCCNC3)C2)cc1	-12%	.	.	.	.	50µM*
NC(N)=NN=C(/C=C/c1ccc([N+](=O)[O-])o1)/C=C/c1ccc([N+](=O)[O-])o1	-19%	.	.	.	-4%	?
Cc1ccc(/C=C2\C(=O)NC(=O)N(CCc3ccc(F)cc3)C2=O)s1	-3%	0.27µM*	-12%	-6%	-6%	?
Cn1cccc1/C=C1\C(=O)NC(=O)N(Cc2ccco2)C1=O	-19%	24µM*	0%	18%	?	-29%
O=C1NC(=O)N(c2ccc3c(c2)OCO3)C(=O)/C1=C/c1ccsc1	4%	7.5µM*	-2%	9%	16%	?
C#C[C@]1(OC(=O)CCCCCC)CC[C@H]2C3CCC4=CC(=O)CC[C@@H]4[C@H]3CC[C@@]21C (some centres undefined)	.	.	.	.	-2%	.
CSc1ccc(C(=O)C2CCCN(Cc3cc4ccccc4[nH]3)C2)cc1 (centres undefined)	-4%	30µM*	-15%	4%	-1%	89µM*
O=C1NC(=O)C(=Cc2ccc(-c3ccc(F)cc3O)o2)C(=O)N1	3%	1.2µM*	3%	10%	11%	28µM*
CCOc1cncc(/C=C/CCNC)c1	0%	.	.	.	.	?
COc1cc2c(cc1OC)-c1c(OC)c(OC)c(C=O)c3c1[C@H](C2)N(C)CC3	-25%	.	.	.	.	8.9µM*
SMILES	GCN5L2 inh	PLK1 PBD block	Mito fusion yeast	PKM2 act	GLS inhibitor	VDR inh
C=CCN1C(=O)NC(=O)/C(=C/C=C/c2ccccc2)C1=O	-25%	?	-13%	?	-13%	?
Clc1c(Cl)c(Cl)c(Cl)c(Cl)c1Cl	-17%	.	.	.	.	1%
c1csc(CN2CCC3(CCNCC3)CC2)n1	-1%	.	.	.	.	0%
N#CC1=C(N)Oc2c(c(=O)sc3ccccc23)C1c1ccncc1 (centres undefined)	-7%	-17%	0%	1%	?	-5%
Cc1ccc(C)c(NC(=S)NC2CC3CCC(C2)N3Cc2ccco2)c1 (centres undefined)	2µM*	-4%	2%	-6%	5%	9%
COP(=S)(OC)SCn1nnc2ccccc2c1=O	40µM*	8.4µM*	.	.	7%	22µM*
F[Si-2](F)(F)(F)(F)F	?	.	.	.	-1%	-9%
CN1C(=O)C(=Cc2coc3ccccc3c2=O)C(=O)N(C)C1=O	-4%	19µM*	-3%	-2%	26%	?
COC(=O)COc1ccc(C[C@@H](C)NC[C@H](O)c2cccc(Cl)c2)cc1	45%	.	.	.	.	5%
O=C1NC(=O)C(=Cc2ccco2)C(=O)N1	.	4.7µM*	.	.	11µM*	4%
C[n+]1c2cc(N)ccc2cc2ccc(N)cc21	?	0.67µM*	.	.	0%	25µM*!
CCCCCOc1c(OC)ccc2cc(C(=O)NCc3ccc4c(c3)OCO4)c(=O)[nH]c12	4%	.	.	.	.	1%
COC(=O)C(C#N)C(c1cccnc1)c1c(C)[nH][nH]c1=O (centres undefined)	-4%	?	-8%	0%	?	-2%
CC(=O)c1c(C)n(CC2CCCO2)c2ccc(O)cc12 (centres undefined)	-6%	2%	3%	2%	?	-3%
N#Cc1c(/N=C/c2c(O)n(Cc3ccco3)c(=O)[nH]c2=O)sc2c1CCCC2	?	24µM*	1%	-6%	-1%	79µM*
CC(Cc1ccc(C(C)(C)C)cc1)CN1CCCCC1 (centres undefined)	6%	.	.	.	.	7%
COc1ccc(NC(=O)N2CCC3(CC2)OCCO3)cc1	1%	27µM*	-1%	5%	41%	-22%
